Lmaj promast: Leishmania major promastigote growth inhibition, primary screen. Leishmania major promastigotes, resazurin fluorescence viability. inhibition, % at 10 µM. hit rate 9% among 200,000. AID 1063, 2008; in the data active means inhibition above about 50%;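 further: promastigotes grown with compound for 44 hours at 28 °C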
WT yeast gro inh: growth inhibition of WT strain, primary screen, mitochondrial fusion inhibitor project, WT and mutant strains, chemical genetic | hit rate 2.1% among 190,000 | mitochondrial fusion phenotypic screen | inhibition, % at 10 µM | AID 1362, 2008; in the data active means inhibition above about 58%; tested in S. cerevisiae
RAM network inh: inhibitors of the yeast RAM network, primary screen, dse1pr::URA3 reporter, 5-FOA selection | inhibition, % at 50 µM | S. cerevisiae dse1pr::URA3 reporter, 5-FOA growth OD615, 2 d; analog-sensitive cbk1-as2 kinase mutant strain | hit rate 1.8% among 190,000 | AID 868, 2007;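 active means inhibition above a set limit, 3 SD over mean compound inhibition, cut at about 8.4% in these data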;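 further: 0% = DMSO-only wells with no growth and 100% = 10 µM 1-NA-PP1 full growth; inhibition rescues growth on 5-FOA so higher OD means more RAM inhibition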
CHOP inhibitor: inhibitors of CHOP promoter induction, primary screen, cell-based, unfolded protein response, luciferase reporter. CHO-K1 CHOP-promoter luciferase, tunicamycin-induced, 15-18 h. inhibition, % at 10 µM. hit rate 3.8% among 220,000;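 active means compounds that reduced the stress-induced luciferase reporter signal by more than about 70% of percent inhibition, limit read from the data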;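 further: 0% = tunicamycin plus vehicle and 100% = wells without tunicamycin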
* = called active by the depositor; . = no result given. Hits are enriched below; roughly 13% of the tested compounds scored in any of these assays.

SMILES | Lmaj promast | WT yeast gro inh | RAM network inh | CHOP inhibitor
CC1=C(C(=O)OC(C)C)C(c2ccccc2)NC(=S)N1C (stereo unspecified) | 11.7 | -16.3 | -1.4 | 8.5
CCN(CC)c1ccc(NC(=S)NCC2CCCO2)cc1 (stereo unspecified) | 8.3 | 14.9 | 2.1 | 20.8
Cc1nn(-c2ccc(F)cc2)c(C)c1CN1CCN(CCc2ccccc2)C(CCO)C1 (stereo unspecified) | 79.2* | -0.3 | 0.6 | 9.7
Cc1ccc(Nc2nnc(SCc3nc4ccccc4c(=O)[nH]3)s2)cc1 | 3.2 | -1.8 | 4.5 | -5.7
Cc1c(-c2ccncc2)oc2ccc(Br)cc2c1=O | 6.3 | -5.2 | 1.5 | 11.8
O=C(/C=C\Nc1ccc2c(c1)OCO2)c1ccccn1 | -7.3 | 16.2 | 2.4 | 94.9*
Oc1c(N=NC(=S)Nc2ccccc2F)c2ccccc2n1Cc1ccccc1 | 95.6* | -5.3 | 5.1 | 7.5
CCCCCC1CC(CC(=O)NC(=S)Nc2ccc([N+](=O)[O-])cc2)C(=O)O1 (stereo unspecified) | -1.1 | 9.8 | 10.5* | 85.0*
CCOC(=O)c1cnn(-c2ccccc2)c1NC(=O)CN1CCCCC1 | . | . | . | 9.9
CCCN(CCC)CCNS(=O)(=O)c1ccc2c(c1)CCN2C(=O)C1CCC1 | -0.8 | 16.0 | 2.1 | -8.1
CCOC(=O)c1sc(NC(=O)C(CC)Sc2nnc3c4ccccc4n(C(C)C)c3n2)nc1C (stereo unspecified) | 72.1* | 9.5 | 8.6* | 68.6
CCCN(CCC)c1nc2ccccc2nc1C(C#N)C(=O)OCCOC (stereo unspecified) | 11.4 | 25.9 | 3.5 | 67.3
CCn1c(Cn2nnc(-c3ccccc3)n2)nnc1SCC(=O)Nc1ccccc1 | 6.1 | -0.8 | 3.0 | 88.1*
CN(Cc1ccccc1)CC(O)COc1ccc(CNCc2ccc(Cl)s2)cc1 (stereo unspecified) | 98.1* | 23.2 | 1.6 | -1.1
COc1ccc(OC)c(-c2cc(C(=O)NCc3ccc(Cl)cc3)no2)c1 | -3.3 | 16.5 | 6.8 | 9.7
Cc1cc(Nc2ccccc2)nc2cc(O)ccc12 | 83.4* | 62.3* | 0.4 | 19.1
CCN(Cc1ccncc1)Cc1cn(C)nc1-c1ccc(Oc2ccccc2)cc1 | 96.3* | 55.6 | -0.5 | 31.4
CN(C)CCCn1c(SCC(=O)N2c3ccccc3Sc3ccccc32)nc2ccccc2c1=O | 100.5* | 80.3 | 0.5 | 20.6
OCCCn1c(-c2ccccc2)csc1=Nc1ccccc1 | 12.7 | 12.2 | 1.1 | 24.4
CC(C)CC(=O)N1CC(C)N(C(=O)CC(C)C)CC1C (stereo unspecified) | -3.9 | -4.7 | 1.2 | 8.7
N#C/C=C(/N)N1CCN(c2ccc(Cl)c(Cl)c2)CC1 | 70.2* | 26.6 | -1.0 | 79.7*
CCCCc1ccc(/C=C2\C(=O)ON=C2c2ccccc2)s1 | -4.0 | -1.4 | 8.8* | 34.1
O=[N+]([O-])c1ccc(/C=N/NC(=S)Nc2ccccc2)o1 | 50.4* | 3.4 | 1.3 | 14.0
CCCCN(Cc1ccco1)C(=O)c1cc2c(=O)[nH]c3ccc(C)cc3c2s1 | 43.8 | 42.4 | 4.6 | 72.7*
O=S(=O)(Nc1ccc(S(=O)(=O)Nc2nccs2)cc1)c1ccc2c(c1)OCCO2 | -3.3 | 10.9 | -0.3 | -11.4
SMILES | Lmaj promast | WT yeast gro inh | RAM network inh | CHOP inhibitor
CC(C)CCNC(=O)c1csc2c1CCCCC2 | 13.1 | 12.8 | 0.6 | -2.2
Cc1ccc(-c2n[nH]c(=S)n2Cc2ccccc2)cc1 | -0.9 | -0.5 | 1.3 | 19.9
Cc1nc(C)c(C(=O)O)s1 | . | . | . | 3.9
COc1ccc(CC2(CO)CCN(Cc3cnn(-c4ccc(F)cc4)c3)CC2)cc1 | 84.1* | 10.4 | 0.0 | 27.3
Nc1ccc(N2CCN(c3ccc(Cl)c(Cl)c3)CC2)cc1 | 98.5* | 46.6 | 0.8 | 17.0
CN(C)C(=O)COC(=O)c1ccc(S(=O)(=O)NCc2ccco2)cc1 | . | . | . | 5.4
O=Cc1c(N2CCC3(CC2)OCCO3)nc2ccccn2c1=O | . | . | . | 23.9
CCN(Cc1ccccc1)C(=O)C1CCN(Cc2sccc2C)CC1 | -8.8 | -5.0 | 2.5 | -2.3
CN1C(=O)C(CC(=O)O)S/C1=N\N=C\c1ccc(O)cc1O (stereo unspecified) | . | . | . | 3.9
O=S(=O)(Nc1cccc(-c2nc3cccnc3s2)c1)c1ccc2c(c1)OCCO2 | 7.6 | 67.7* | 5.9 | 56.4
O=C(CNC(=O)c1ccccc1Br)N/N=C/c1ccc(O)cc1 | 2.6 | -13.9 | 1.1 | 12.3
O=C(N/N=C/c1cn(CCOc2ccccc2)c2ccccc12)c1ccncc1 | 11.8 | -1.6 | -0.3 | -1.6
CC1CCCN(S(=O)(=O)c2ccc(Br)s2)C1 (stereo unspecified) | -4.7 | -3.2 | 2.1 | 22.8
CCOc1ccc(OCCN2CCCCC2)cc1 | 0.6 | -8.0 | 1.2 | 9.6
CCc1nc(SCc2cc(Cl)ccc2OC)n[nH]1 | 1.3 | 3.9 | -0.7 | 28.4
COc1ccc(N(C(=O)Cn2nnc(-c3ccccc3F)n2)C(C(=O)NCC2CCCO2)c2ccc(Cl)cc2)cc1 (stereo unspecified) | -6.0 | -2.0 | 6.0 | -19.9
CN(C)c1ccc(/C=C/c2ccc3ccccc3n2)cc1 | . | . | . | 77.8*
CC1=CC(C)[C@H](/C=N/n2c(=O)[nH]c3c([nH]c4ccc(C)cc43)c2=O)C(C)C1 (stereo partly specified) | 40.8 | -1.6 | 2.9 | 26.5
CC(C)Cn1c(N)c(C(=O)COC(=O)c2ccc([N+](=O)[O-])o2)c(=O)n(C)c1=O | 87.8* | 0.4 | 0.5 | -34.2
CCOc1ccc(NC(=S)NCC(c2cccnc2)N2CCOCC2)cc1 (stereo unspecified) | 26.3 | 0.3 | 3.2 | 19.6
O=C(NCc1ccc(Cl)cc1)c1cnccn1 | -7.7 | 34.8 | 2.0 | 10.5
O=C(NCc1ccccc1)C1=C[C@H](C2CCCCC2)C[C@H](OCc2ccc(CO)cc2)O1 | 21.7 | 41.1 | 11.2* | 18.8
CCOC(=O)c1c(C)[nH]c(C(=O)COC(=O)CNC(=O)c2ccc(Cl)cc2)c1C | -5.9 | 7.6 | 6.8 | 21.5
CCCC[C@@H]1CNC(=S)N1CCC12CC3CC(CC(C3)C1)C2 | 9.2 | 64.6* | 4.4 | -36.7
Cc1ccc(CNC(=O)CO/N=C/c2ccc(C(C)(C)C)cc2)cc1 | -4.3 | 2.2 | 1.9 | 94.7*
SMILES | Lmaj promast | WT yeast gro inh | RAM network inh | CHOP inhibitor
CCC(CC)C(=O)Nc1cccc(C(=O)Nc2ccc(S(N)(=O)=O)cc2)c1 | 3.1 | -13.3 | 4.9 | 13.6
COC(=O)N1CCN(CCc2ccccc2)CC1 | 96.9* | 3.9 | 3.4 | 24.7
Cc1nn(-c2ccc(F)cc2)c(C)c1CN1CCN(CCC(C)C)C(CCO)C1 (stereo unspecified) | 54.8* | 18.6 | 2.8 | 4.7
CCC(=O)Nc1ccc(/C(C)=N\NS(=O)(=O)c2ccc(C)cc2)cc1 | -4.3 | -16.9 | 3.7 | 24.0
C=CCn1c(SCc2nc3ccccc3nc2C)nnc1-c1ccoc1C | 6.2 | 2.8 | 4.5 | -8.5
COc1ccc(/C=N/NC(=S)Nc2cc(S(=O)(=O)N3CCOCC3)ccc2N2CCOCC2)cc1O | 100.1* | 5.7 | 7.2 | -14.4
O=C(Cn1c(=O)c2c(ncn2Cc2ccccc2)n(Cc2ccccc2)c1=O)N1CCc2ccccc21 | 100.1* | 26.0 | 7.4 | 41.0
Nc1nc(CN2CCC(Cc3ccccc3)CC2)nc(Nc2ccccc2)n1 | 100.3* | 20.6 | -1.0 | 19.7
C=CCn1c(SCC(=O)Nc2sccc2C(N)=O)nc2ccc(Cl)cc2c1=O | 17.7 | 25.4 | 0.7 | 77.9*
O=C(Nc1c(-c2ccccc2)nc2ccc(Cl)cn12)c1cccs1 | 78.9* | -17.2 | 2.5 | -4.7
CCC1=Nc2cc(C(=O)NCc3ccco3)ccc2Sc2ccccc21 | 69.9* | 18.9 | 2.7 | 14.0
COC(=O)c1cn(C(=O)OC)c2ccccc12 | 19.4 | 66.3* | 2.5 | 12.9
O=C(CN1C(=O)/C(=C\c2cccc(F)c2)Oc2ccccc21)N1CCN(c2ccccn2)CC1 | 50.4* | -14.9 | 6.9 | 18.2
COc1ccc(Cl)c(N2CCN(CCCNC(=O)Nc3ccc(C)cc3)CC2)c1 | 21.6 | 28.6 | 1.3 | 83.4*
